MCL1 BIM primary: inhibitors of MCL1 binding to BIM-BH3, primary screen, biochemical, fluorescence polarization. inhibition, % at 10.9 µM. 0.68% of 320,000 active. GST-MCL1 / FITC-Bim-BH3 fluorescence polarization. Induced myeloid leukemia cell differentiation protein Mcl-1 (Homo sapiens), Q07820;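 active = inhibition above the mean inhibition of all tested compounds plus 3 SD, set per campaign, cut at about 40% in these data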;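 note: 0% = DMSO wells and 100% = unlabeled Bim-BH3 peptide control; higher means more loss of mP so more displacement of Bim peptide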
Target sequence (Q07820 whole entry, looked up): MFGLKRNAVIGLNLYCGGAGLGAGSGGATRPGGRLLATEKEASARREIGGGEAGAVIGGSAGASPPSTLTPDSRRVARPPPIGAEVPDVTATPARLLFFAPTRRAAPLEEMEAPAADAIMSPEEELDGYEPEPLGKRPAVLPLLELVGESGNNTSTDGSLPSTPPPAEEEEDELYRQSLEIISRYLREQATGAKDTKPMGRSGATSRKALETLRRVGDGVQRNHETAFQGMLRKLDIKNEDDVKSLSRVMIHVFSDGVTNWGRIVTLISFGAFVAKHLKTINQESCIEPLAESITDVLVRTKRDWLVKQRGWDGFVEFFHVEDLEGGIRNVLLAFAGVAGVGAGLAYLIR
Mcl-1 Bim block: inhibitors of Bim peptide binding to Mcl-1, primary screen, biochemical, bead-based flow cytometry, multiplex; inhibition, % at 10 µM; Bim peptide-Mcl-1 binding; 0.1% of 190,000 active; Induced myeloid leukemia cell differentiation protein Mcl-1 (Homo sapiens), Q07820; in the data active = inhibition above about 40%;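 note: 0% = no compound tracer wells and 100% = peptide blocker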
Mcl1 Noxa PPI: Mcl-1/Noxa binding inhibitors, primary screen, biochemical, TR-FRET, 1536-well; Induced myeloid leukemia cell differentiation protein Mcl-1 (Homo sapiens), Q07820; TR-FRET Mcl-1/Noxa peptide binding, 2 h; inhibition, % at 21.7 µM; 1.5% of 220,000 active;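 active = compounds that cut the protein-peptide binding signal by more than 50% relative to plate controls in a single-dose test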;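 note: His-tagged Mcl-1 with rhodamine Noxa BH3 peptide and terbium anti-His antibody; 0% = Mcl-1 plus Noxa peptide wells and 100% = peptide-only wells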
Mcl1 Bid PPI: Mcl-1/Bid binding inhibitors, primary screen, biochemical, TR-FRET, 1536-well; TR-FRET Mcl-1/Bid-Dy647 peptide binding; inhibition, % at 21.7 µM; AID 1021, 2008; Induced myeloid leukemia cell differentiation protein Mcl-1 (Homo sapiens), Q07820; 0.97% of 220,000 active;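 active = compounds that cut the binding signal by more than half at the single screening dose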;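 note: His-tagged Mcl-1 with europium anti-His antibody binding Bid BH3 peptide; 0% = Mcl-1 plus peptide wells and 100% = peptide-only wells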
BCLXL inh: inhibitors of human Bcl-xL, primary screen, biochemical, fluorescence polarization, HTS. Bcl-2-like protein 1 (Homo sapiens), Q07817. GST-Bcl-xL / FITC-Bim BH3 peptide fluorescence polarization. inhibition, % at 10.9 µM. 0.7% of 320,000 active. AID 2129, 2009;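 active = inhibition above the mean of all tested compounds plus 3 SD, cutoff set per campaign, cut at about 30% in these data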;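 note: 0% = DMSO wells and 100% = unlabeled Bim-BH3 peptide competitor; inhibitors lower millipolarization by displacing the labeled peptide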
Target sequence (Q07817 whole entry, looked up): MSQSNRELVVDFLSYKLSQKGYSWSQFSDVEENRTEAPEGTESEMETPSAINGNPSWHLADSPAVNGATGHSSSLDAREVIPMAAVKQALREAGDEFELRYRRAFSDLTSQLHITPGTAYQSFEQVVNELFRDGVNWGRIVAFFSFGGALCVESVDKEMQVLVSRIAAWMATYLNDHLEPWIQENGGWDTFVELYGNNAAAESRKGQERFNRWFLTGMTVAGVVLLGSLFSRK
GLD-1 TGE inh: GLD-1/TGE RNA complex disruptors, primary screen, biochemical, fluorescence polarization; Female germline-specific tumor suppressor gld-1 (Caenorhabditis elegans), Q17339; purified GLD-1 + fluorescein TGE RNA; inhibition, % at 5.96 µM; 0.44% of 320,000 active; AID 2280, 2010;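 active = percent inhibition above a per-plate cutoff, the plate mean of test compounds plus 3 SD, cut at about 30% in these data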;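 note: 0% = DMSO wells with GLD-1 and probe and 100% = wells lacking GLD-1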
BCLXL inh confirm: Bcl-xL inhibitors blocking Bim BH3 binding, confirmation, counter-screen for MCL1 inhibitor project, biochemical, fluorescence polarization. shares compounds with MCL1 BIM primary. GST-Bcl-xL / FITC-Bim BH3 peptide FP binding. inhibition, % at 10.9 µM. 54% of 1,700 active;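 active = inhibition above a cutoff equal to the mean inhibition of all tested compounds plus 3 SD, cut at about 30% in these data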;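 note: 0% = DMSO wells and 100% = unlabeled Bim BH3 control peptide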
MCL1 inh confirm: inhibitors of MCL1 binding to BIM-BH3, confirmation, biochemical, fluorescence polarization, triplicate. inhibition, % at 10.9 µM. GST-MCL1 / FITC-Bim-BH3 fluorescence polarization. 61% of 1,700 active. shares compounds with MCL1 BIM primary;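 active = inhibition above the average of all tested compounds plus 3 SD, cut at about 40% in these data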;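 note: 0% = DMSO wells and 100% = unlabeled Bim-BH3 control peptide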
GLD1 RNA confirm: GLD-1/TGE RNA binding inhibitors, retest, confirmation, biochemical, fluorescence polarization, triplicate | GLD-1/FL-TGE RNA fluorescence polarization | 10% of 550 active | shares compounds with GLD-1 TGE inh | inhibition, % at 5.96 µM;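 active = average inhibition across triplicates above the hit cutoff set in the primary screen, cut at about 32% in these data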;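 note: 0% = GLD-1 with RNA probe and DMSO and 100% = wells lacking GLD-1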
Active calls of the source: *; x = no result shown. An excerpt weighted towards active compounds, which were near 2.3% of everything screened.

SMILES	MCL1 BIM primary	Mcl-1 Bim block	Mcl1 Noxa PPI	Mcl1 Bid PPI	BCLXL inh	GLD-1 TGE inh	GLD1 RNA confirm	others
CC(C)CCNC(=O)NC(=O)COc1ncnc2sccc12	5	0	16	-19	5	4	x
O=C(O)c1ccc2c(c1)C(=O)/C(=C/c1ccccc1)C2=O	92*	4	64*	-20	77*	46*	12	BCLXL inh confirm=45*;MCL1 inh confirm=66*
CC(CCc1ccccc1)N1CCN(Cc2ccccc2)CC1 (stereo not drawn)	2	-3	28	24	4	17	x
Cc1ccc(-c2nn(CCC(=O)Nc3cccnc3)c(=O)c3ccccc23)cc1	85*	x	12	-2	82*	61*	-3	BCLXL inh confirm=73*;MCL1 inh confirm=97*
Cc1onc(-c2ccccc2Cl)c1C(=O)NCc1ccc2c(c1)cc(C)n2C	77*	x	-7	-139	66*	68*	16	BCLXL inh confirm=34*;MCL1 inh confirm=47*
Cc1ccc(-c2cc(C(=O)O)c3cc(Br)ccc3n2)o1	75*	1	93*	18	62*	37*	3	BCLXL inh confirm=28;MCL1 inh confirm=44*
FC(F)(F)c1nnc2ccc(Sc3ccccn3)nn12	1	0	4	8	0	-2	x
Nc1ncc(-c2ccccc2)c(-c2ccc(O)cc2O)n1	51*	x	x	x	50*	43*	11	BCLXL inh confirm=14;MCL1 inh confirm=16
CCn1c(COc2cccc(C)c2)nnc1SCC(=O)CC(=O)Nc1ccccc1OC	-8	-3	22	-12	-2	4	x
CC1=CC(=O)c2c(O)ccc(O)c2C1=O	138*	23	96*	99*	88*	75*	33*	BCLXL inh confirm=102*;MCL1 inh confirm=142*
N#Cc1c(-c2ccco2)cc(C2CC2)nc1N	-7	3	13	-3	3	-3	x
Nc1nc(Cl)cc(N2CCCC2)n1	1	3	3	-26	4	3	x
COc1cc(/C=N/NC(=O)c2ccncc2)ccc1OC(=O)c1cccc(Br)c1	3	x	x	x	0	-5	x
CC1CN(C(=O)N2c3ccccc3Sc3ccccc32)CC(C)O1 (stereo not drawn)	-2	-5	22	-3	3	3	x
Clc1cccc(C2Nc3cccc4cccc(c34)N2)c1	46*	x	x	x	27	32*	1	BCLXL inh confirm=25;MCL1 inh confirm=41*
COC(=O)c1c(C)c2c(C)cc3ccccn3c-2c1C(=O)OC	51*	0	23	-57	51*	33*	20	BCLXL inh confirm=60*;MCL1 inh confirm=74*
Cc1ccc(C(=O)N/N=C/c2ccc(-c3ccc(Br)cc3[N+](=O)[O-])o2)o1	62*	x	x	x	51*	36*	35*	BCLXL inh confirm=12;MCL1 inh confirm=-11
CC(=O)N1CCN(C2=Nc3cccc4cccc2c34)CC1	36	-2	18	-15	37*	43*	38*
O=C(NCCC1=CCCCC1)C(=O)NCc1ccncc1	68*	2	10	-19	73*	47*	13	BCLXL inh confirm=9;MCL1 inh confirm=-1
Cc1c2cnn(CC(=O)NCc3ccccn3)c(=O)c2c(C)n1Cc1ccccc1	6	x	x	x	-3	6	x
O=C(CS(=O)(=O)c1ccc(Cl)cc1)Nc1nnc(-c2cccs2)o1	9	x	x	x	8	2	x
CN1CCC(=O)N([C@H](CN=[N+]=[N-])Cc2ccccc2)CC1	7	x	x	x	2	-5	x
N#CC1=C(N)Oc2c(ccc3cccnc23)C1c1ccccc1 (stereo not drawn)	25	x	-12	-19	10	-3	x
CC1Sc2ccc(S(=O)(=O)CCC(=O)N3CCN(c4ccccc4F)CC3)cc2NC1=O (stereo not drawn)	-2	x	x	x	4	6	x
O=C(O)c1ccc(Nc2nc(-c3cccnc3)cs2)cc1O	18	x	x	x	15	5	x
SMILES	MCL1 BIM primary	Mcl-1 Bim block	Mcl1 Noxa PPI	Mcl1 Bid PPI	BCLXL inh	GLD-1 TGE inh	GLD1 RNA confirm	others
Cc1ccnc(Nc2nc(-c3ccc(Cl)cc3)cs2)c1	52*	x	x	x	23	32*	-4	BCLXL inh confirm=2;MCL1 inh confirm=-2
Cn1c(=O)cc2c3c(c(N4CCCCC4)ccc31)C(=O)c1ccccc1-2	152*	x	26	-38	147*	82*	46*	BCLXL inh confirm=112*;MCL1 inh confirm=143*
Cc1cc(NS(=O)(=O)c2ccc(NC(=O)CCCOc3cccc(C)c3C)cc2)no1	5	x	x	x	1	0	x
NS(=O)(=O)c1cccc(NC(=O)CN2CCc3ccccc32)c1	77*	2	21	-33	63*	47*	-4	BCLXL inh confirm=6;MCL1 inh confirm=0
Cc1cc(=O)cc(C)n1-c1ccccc1N	11	x	x	x	4	4	x
CCN(CC(=O)Nc1ccc(NC(C)=O)cc1)C(=O)/C=C/c1c(C)nn(-c2ccc(F)cc2)c1C	-8	x	x	x	-7	-2	x
O=C(Cc1ccccc1)NCC(=O)Nc1ccccc1Br	7	x	x	x	7	-5	x
O=C(CSc1ccc(Cl)cc1)N1CCN(c2ccc([N+](=O)[O-])cc2Cl)CC1	-4	-1	-1	-4	7	13	x
CCOC(=O)C1=C(C)NC(C)=C(C(=O)OCC)C1C(=O)OCC(N)=O	110*	1	-4	-48	77*	57*	-7	BCLXL inh confirm=5;MCL1 inh confirm=8
CCOC(=O)c1ccc(S(=O)(=O)NCC(c2ccc(N(C)C)cc2)c2c[nH]c3ccccc23)cc1 (stereo not drawn)	12	-2	15	-23	9	5	x
O=C(c1ccccc1)N1CCN(C(=O)C2CC2)CC1	-4	x	x	x	0	2	x
CC(=O)Oc1ccc(N2C(=O)C3C(C2=O)C(C(=O)c2ccc(Cl)cc2)N2CCCC32)cc1 (stereo not drawn)	74*	x	17	-21	78*	58*	14	BCLXL inh confirm=66*;MCL1 inh confirm=86*

Screening results (PubChem BioAssay)
